# Measurements published in PubChem BioAssay (EPA / NIEHS).
# Records with an inconclusive call do not appear. Active and inactive are the calls of the source. Rule for the calls, unless noted: active = hit-call score of the fitted dose curve at least 0.9, where 1 is the maximum; inconclusive = response in the unintended direction; inactive = score below 0.9.
# Key:
# [1] = biological target: human RAR-related Orphan Receptor gamma (RORg), RORC (gene 6097) (UniProt P51449); test: ATG_RORg_TRANS: Attagene TRANS-FACTORIAL HepG2 Assay for human RAR-related Orphan Receptor gamma (RORg) (AID 2283011)
# Sequence of human RAR-related Orphan Receptor gamma (RORg), RORC (gene 6097) (P51449 whole entry, looked up, the tested form may be a part): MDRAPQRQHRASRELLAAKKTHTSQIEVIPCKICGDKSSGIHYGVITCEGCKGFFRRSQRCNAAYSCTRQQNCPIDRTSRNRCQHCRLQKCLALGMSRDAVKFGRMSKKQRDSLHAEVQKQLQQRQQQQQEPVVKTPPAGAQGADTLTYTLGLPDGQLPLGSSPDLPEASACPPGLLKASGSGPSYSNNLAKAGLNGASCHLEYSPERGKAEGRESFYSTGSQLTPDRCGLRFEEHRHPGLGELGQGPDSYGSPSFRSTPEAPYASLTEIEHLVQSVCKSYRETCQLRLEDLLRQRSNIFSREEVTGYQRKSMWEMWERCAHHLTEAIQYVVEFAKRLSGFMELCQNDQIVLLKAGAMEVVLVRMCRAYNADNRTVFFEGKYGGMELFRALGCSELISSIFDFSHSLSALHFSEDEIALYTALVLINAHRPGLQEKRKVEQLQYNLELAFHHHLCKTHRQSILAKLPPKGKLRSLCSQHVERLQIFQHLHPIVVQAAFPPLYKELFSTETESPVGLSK
# In short: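 HepG2 cells transiently transfected with GAL4-UAS reporter units and chimeric RORg-Gal4 construct; after 24 h chemical exposure, reporter mRNA measured by RT-PCR with fluorescent capillary electrophoresis, gain of signal fitted against DMSO.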
# [2] = biological target: human Retinoid X Receptor beta (RXRb), RXRB (gene 6257) (UniProt P28702); test: ATG_RXRb_TRANS: Attagene TRANS-FACTORIAL HepG2 Assay for human Retinoid X Receptor beta (RXRb) (AID 2283013)
# Sequence of human Retinoid X Receptor beta (RXRb), RXRB (gene 6257) (P28702 whole entry, looked up, the tested form may be a part): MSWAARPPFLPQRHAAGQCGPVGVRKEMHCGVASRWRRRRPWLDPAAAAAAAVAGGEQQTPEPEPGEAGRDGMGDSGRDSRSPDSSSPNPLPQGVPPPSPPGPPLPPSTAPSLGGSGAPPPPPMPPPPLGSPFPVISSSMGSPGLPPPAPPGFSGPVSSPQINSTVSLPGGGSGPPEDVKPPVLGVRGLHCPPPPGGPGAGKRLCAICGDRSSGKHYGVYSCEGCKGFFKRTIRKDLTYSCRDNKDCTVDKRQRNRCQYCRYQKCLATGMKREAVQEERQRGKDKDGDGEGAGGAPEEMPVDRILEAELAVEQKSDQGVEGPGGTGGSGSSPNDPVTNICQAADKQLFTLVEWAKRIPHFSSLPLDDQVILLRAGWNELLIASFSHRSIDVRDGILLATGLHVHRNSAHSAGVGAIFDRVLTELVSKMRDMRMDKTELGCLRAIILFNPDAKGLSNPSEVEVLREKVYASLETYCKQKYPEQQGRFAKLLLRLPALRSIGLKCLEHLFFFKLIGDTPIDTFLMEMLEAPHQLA
# In short: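 Transfect HepG2 with GAL4-UAS multi-reporter constructs (chimeric NR-Gal4, TRANS format); dose compound 24 h; isolate RNA, RT-PCR, FAM primer extension, HpaI digest; quantify by capillary electrophoresis; positive direction vs DMSO.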
# [3] = biological target: human Thyroid Receptor alpha (THRa1), THRA (gene 7067) (UniProt P10827); test: ATG_THRa1_TRANS: Attagene TRANS-FACTORIAL HepG2 Assay for human Thyroid Receptor alpha (THRa1) (AID 2283014)
# Sequence of human Thyroid Receptor alpha (THRa1), THRA (gene 7067) (P10827 whole entry, looked up, the tested form may be a part): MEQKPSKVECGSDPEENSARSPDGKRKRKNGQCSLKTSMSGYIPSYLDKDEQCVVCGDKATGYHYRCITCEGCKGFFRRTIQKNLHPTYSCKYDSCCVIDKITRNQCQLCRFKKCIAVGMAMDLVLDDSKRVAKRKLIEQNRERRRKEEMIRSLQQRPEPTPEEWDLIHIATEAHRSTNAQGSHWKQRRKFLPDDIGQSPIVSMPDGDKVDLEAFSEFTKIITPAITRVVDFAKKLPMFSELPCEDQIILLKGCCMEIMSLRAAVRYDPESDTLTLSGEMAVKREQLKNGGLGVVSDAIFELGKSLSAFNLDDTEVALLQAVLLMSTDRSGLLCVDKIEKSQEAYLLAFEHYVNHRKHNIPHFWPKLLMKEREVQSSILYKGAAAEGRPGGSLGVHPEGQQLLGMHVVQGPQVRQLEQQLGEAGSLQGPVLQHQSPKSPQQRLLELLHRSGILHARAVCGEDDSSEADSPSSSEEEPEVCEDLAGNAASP
# In short: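 HepG2 cells transiently transfected with chimeric NR-Gal4 and GAL4-UAS reporter units, dosed 24 h. Reporter mRNA quantified by RT-PCR, fluorescent labeling, HpaI digestion and capillary electrophoresis; gain-of-signal fit versus DMSO.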
# [4] = read-out: E-selectin (Homo sapiens) (UniProt P16581); test: BSK_3C_Eselectin: BioMAP Diversity Plus: 3C Assay for Eselectin Biomarker Activity (AID 2283015; active = hit-call score of the fitted dose curve at least 0.9, where 1 is the maximum; inactive = score below 0.9;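 note: cell surface E-selectin protein quantified by ELISA 24 h after dosing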); settings: primary human endothelial cells (HUVEC); actives raise or lower the signal
# In short: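 Primary human umbilical vein endothelial cells (3C system), read 24 h after compound addition; E-selectin measured by ELISA. Bidirectional curve fitting against DMSO baseline; cytotoxicity by parallel SRB total-protein staining.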
# [5] = read-out: Interleukin-1 alpha (IL1a), IL1A (gene 3552); test: BSK_BE3C_IL1a: BioMAP Diversity Plus: BE3C Assay for Interleukin-1 alpha (IL1a) Biomarker Activity (AID 2283016; active = hit-call score of the fitted dose curve at least 0.9, where 1 is the maximum; inactive = score below 0.9); settings: primary human bronchial epithelial cells; actives raise or lower the signal
# In short: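 BE3C primary human bronchial epithelium; cpd 24 h; IL-1a by ELISA; bidirectional fit vs DMSO; parallel SRB (0.1% SRB, 10% TCA fix, 560 nm) for cytotoxicity.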
# [6] = read-out: Monocyte Chemoattractant Protein-1 (MCP1), CCL2 (gene 6347); test: BSK_3C_MCP1: BioMAP Diversity Plus: 3C Assay for Monocyte Chemoattractant Protein-1 (MCP1) Biomarker Activity (AID 2283017; active = hit-call score of the fitted dose curve at least 0.9, where 1 is the maximum; inactive = score below 0.9); settings: primary human endothelial cells (HUVEC); actives raise or lower the signal
# In short: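 Human umbilical vein endothelial cells (3C system) exposed to chemicals for 24 h; MCP-1 quantified by ELISA against the DMSO baseline with bidirectional fitting, and parallel SRB staining used to assess cytotoxicity.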
# [7] = read-out: Human Leukocyte Antigen - DR isotype (HLADR), HLA-DRA (gene 3122); test: BSK_3C_HLADR: BioMAP Diversity Plus: 3C Assay for Human Leukocyte Antigen - DR isotype (HLADR) Biomarker Activity (AID 2283019; active = hit-call score of the fitted dose curve at least 0.9, where 1 is the maximum; inactive = score below 0.9;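 for outcome: ELISA of cell-surface HLA-DR on HUVEC 24 h after dosing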); settings: primary human endothelial cells (HUVEC); actives raise or lower the signal
# In short: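 HUVEC monoculture, HLA-DR measured by ELISA 24 h after chemical dosing. Fitted bidirectionally against DMSO baseline; parallel SRB staining assessed cytotoxicity, with 3C proliferation read by SRB at 48 h.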
# [8] = read-out: Interleukin-8 (IL8), CXCL8 (gene 3576); test: BSK_3C_IL8: BioMAP Diversity Plus: 3C Assay for Interleukin-8 (IL8) Biomarker Activity (AID 2283020; active = hit-call score of the fitted dose curve at least 0.9, where 1 is the maximum; inactive = score below 0.9); settings: primary human endothelial cells (HUVEC); actives raise or lower the signal
# In short: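 ELISA read-out of IL-8 from human umbilical vein endothelium, measured 24 h after chemical dosing. Activity is expressed relative to DMSO negative control, with both increases and decreases fitted.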
# [9] = biological target: Retinoic acid receptor RXR-alpha (Homo sapiens) (UniProt P19793); test: ATG_RXRa_TRANS: Attagene TRANS-FACTORIAL HepG2 Assay for human Retinoid X Receptor alpha (RXRa) (AID 2283012)
# Sequence of Retinoic acid receptor RXR-alpha (Homo sapiens) (P19793 whole entry, looked up, the tested form may be a part): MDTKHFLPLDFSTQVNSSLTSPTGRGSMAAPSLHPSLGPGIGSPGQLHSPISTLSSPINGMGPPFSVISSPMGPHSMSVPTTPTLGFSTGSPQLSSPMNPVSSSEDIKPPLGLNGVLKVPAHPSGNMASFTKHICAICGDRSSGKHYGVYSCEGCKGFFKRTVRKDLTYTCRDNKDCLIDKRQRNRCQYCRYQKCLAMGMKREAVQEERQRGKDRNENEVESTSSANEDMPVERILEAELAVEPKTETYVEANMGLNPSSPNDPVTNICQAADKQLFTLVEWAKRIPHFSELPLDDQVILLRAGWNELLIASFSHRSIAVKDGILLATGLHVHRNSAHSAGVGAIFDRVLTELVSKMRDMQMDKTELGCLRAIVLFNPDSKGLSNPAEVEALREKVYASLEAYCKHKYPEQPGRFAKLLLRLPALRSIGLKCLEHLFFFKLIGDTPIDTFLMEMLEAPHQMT
# In short: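 Transient transfection of human HepG2 with multiple GAL4-UAS reporter constructs; 24 h compound exposure; total RNA isolated, reverse-transcribed, PCR-amplified, 6-FAM labelled, HpaI-cut, resolved by capillary electrophoresis. Positive-direction fit versus DMSO.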
# Sequence of E-selectin (Homo sapiens) (P16581 whole entry, looked up): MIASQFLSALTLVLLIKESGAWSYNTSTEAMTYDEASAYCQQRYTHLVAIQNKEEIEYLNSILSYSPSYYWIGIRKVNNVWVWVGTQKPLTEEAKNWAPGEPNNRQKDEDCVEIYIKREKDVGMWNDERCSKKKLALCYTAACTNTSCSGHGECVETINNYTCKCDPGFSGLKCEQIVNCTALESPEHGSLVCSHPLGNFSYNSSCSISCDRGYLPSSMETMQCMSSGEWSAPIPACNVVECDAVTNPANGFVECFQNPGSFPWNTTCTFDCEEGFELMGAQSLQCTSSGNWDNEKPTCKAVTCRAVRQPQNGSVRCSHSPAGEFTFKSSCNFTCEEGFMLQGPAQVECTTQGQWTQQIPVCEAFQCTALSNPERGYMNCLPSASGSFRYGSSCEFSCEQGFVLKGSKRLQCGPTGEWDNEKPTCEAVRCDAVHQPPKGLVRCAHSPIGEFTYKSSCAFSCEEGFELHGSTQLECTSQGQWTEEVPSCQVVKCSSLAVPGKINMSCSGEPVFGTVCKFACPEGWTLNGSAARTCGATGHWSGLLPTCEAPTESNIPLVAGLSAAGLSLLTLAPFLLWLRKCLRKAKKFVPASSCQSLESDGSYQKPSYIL
structure (smiles),measurement,setting,value
CCCCCCC(O)CCCCCCCCCCC(=O)O (stereo not given),outcome,[1],inactive
same,AC50,[2],22.7 µM (active)
CCCC(=O)c1ccccc1,outcome,[1],inactive
same,outcome,[3],inactive
IC(I)I,outcome,[1],inactive
same,outcome,[2],inactive
same,outcome,[3],inactive
same,outcome,[4],inactive
same,outcome,[5],inactive
same,outcome,[6],inactive
same,outcome,[7],inactive
same,outcome,[8],inactive
Cc1cc(CCC(=O)OCCOCCOCCOC(=O)CCc2cc(C)c(O)c(C(C)(C)C)c2)cc(C(C)(C)C)c1O,outcome,[1],inactive
same,outcome,[2],inactive
same,outcome,[3],inactive
same,outcome,[4],inactive
same,outcome,[5],inactive
same,AC50,[6],17.8 µM (active)
same,AC50,[7],17.8 µM (active)
same,AC50,[8],32.3 µM (active)
CC=CC=CCOC(=O)C(C)C,outcome,[1],inactive
same,outcome,[3],inactive
O=P(O)(O)O,outcome,[1],inactive
same,outcome,[2],inactive
Cc1ccc(OC(=O)c2ccccc2O)cc1,outcome,[1],inactive
same,outcome,[3],inactive
O=CCc1ccccc1,outcome,[1],inactive
same,outcome,[2],inactive
CS(=O)(=O)c1ccc(Cl)cc1,outcome,[1],inactive
same,outcome,[2],inactive
C1CCCCC1,outcome,[1],inactive
same,outcome,[2],inactive
OCCc1ccccc1,outcome,[1],inactive
same,outcome,[2],inactive
same,outcome,[3],inactive
O=[N+]([O-])c1ccc(O)cc1C(F)(F)F,outcome,[1],inactive
same,outcome,[2],inactive
C=C(C)C(=O)OCCOCCOCCOCCOC(=O)C(=C)C,outcome,[1],inactive
same,outcome,[4],inactive
same,outcome,[5],inactive
same,outcome,[6],inactive
same,outcome,[7],inactive
same,outcome,[8],inactive
CCN(CC)C(=O)N(CC)CC,outcome,[1],inactive
same,outcome,[4],inactive
same,outcome,[5],inactive
same,outcome,[6],inactive
same,outcome,[7],inactive
same,outcome,[8],inactive
CC(C)C(OC(=O)c1ccccc1)C(C)(C)COC(=O)c1ccccc1 (stereo not given),outcome,[9],inactive
same,AC50,[2],25.4 µM (active)
same,outcome,[3],inactive
CCc1cc(C(C)(C)C)c(O)c(C(C)(C)C)c1,AC50,[9],11.3 µM (active)
same,AC50,[2],0.325 µM (active)
Nc1ccc(N)c2c1C(=O)c1ccccc1C2=O,outcome,[9],inactive
same,outcome,[2],inactive
O=C(O)CCCCCCCCC(=O)O,outcome,[9],inactive
same,outcome,[2],inactive
c1ccc(CN(Cc2ccccc2)Cc2ccccc2)cc1,outcome,[9],inactive
same,AC50,[2],13.1 µM (active)
COc1ccc(N)c([N+](=O)[O-])c1,outcome,[9],inactive
same,outcome,[2],inactive
same,outcome,[3],inactive
Cc1ccc(C)o1,outcome,[9],inactive
same,outcome,[2],inactive
CC(C)CCOC(=O)c1ccccc1,outcome,[9],inactive
same,outcome,[2],inactive
same,outcome,[3],inactive
CSc1c(Cl)c(Cl)c(Cl)c(Cl)c1Cl,AC50,[9],27.3 µM (active)
same,AC50,[2],2.96 µM (active)
